Calls of active or inactive are those of the source.
Assay: resazurin metabolic signal in HepG2 cells – cell-based, resazurin fluorescence, 24 h, PK04 Diversity Set, profiling panel (AID 1172); note: test concentration not given here
Conditions: HepG2 viability, higher = more signal

| Structure (SMILES) | z-score |
| --- | --- |
| O=C(NCc1ccccc1)[C@]1(CCS(=O)(=O)c2ccccc2)N=C(c2ccc(OCCCO)cc2)O[C@@H]1c1ccccc1 | 0.0669 |
| O=C1c2ccccc2[C@@]2(Cc3ccccc3N(Cc3ccccc3)C2=O)[C@H](c2ccc(CO)cc2)N1C1CCCCC1 | 0.281 |
| COc1ccc(C(O)C2C=CC3C(=O)N(C)C(=O)C3N2Nc2ccccc2)cc1OCc1ccccc1 (stereo not given) | 0.043 |
| CCCNC(=O)[C@@]1(c2ccc([N+](=O)[O-])cc2)CC(=O)N(CC23CC4CC(CC(C4)C2)C3)[C@@H]1c1ccc(CO)cc1 | -1.8 |
| O=C1O[C@@H](c2ccccc2)[C@@H](c2ccccc2)N2[C@@H](c3ccc(O)cc3)[C@]3(C(=O)Nc4ccc(C#CC5(O)CCCCCC5)cc43)[C@@H](C(=O)N3CCCCCCC3)[C@H]12 | 0.366 |
| CC(C)CNC(=O)[C@@H]1c2ccccc2C(=O)N(Cc2cc(C(F)(F)F)cc(C(F)(F)F)c2)[C@H]1c1ccc(CO)cc1 | -1.16 |
| O=C1O[C@H](c2ccccc2)[C@H](c2ccccc2)N2[C@H]1[C@@H](C(=O)O)[C@]1(C(=O)Nc3ccc(C#CC4(O)CCCCCC4)cc31)[C@H]2c1ccc(OCCO)cc1 | 0.246 |
| CCCC[C@@H]1C[C@H]1[C@@H](NC(=O)c1ccc(-c2ccccc2)cc1)c1ccc(-c2ccccc2)cc1 | 0.543 |
| Cc1ccccc1C(O)C1C=CC2C(=O)N(C)C(=O)C2N1N1CCCCC1 (stereo not given) | -0.424 |
| Cc1cc(C)c(C(O)C2C=CC3C(=O)N(C)C(=O)C3N2Nc2ccccc2)c(C)c1 (stereo not given) | -1.03 |
| COc1ccc(C#Cc2ccc3c(c2)[C@]2(C(=O)N3)[C@H](C(=O)NC[C@H](O)c3ccccc3)[C@H]3C(=O)O[C@H](c4ccccc4)[C@H](c4ccccc4)N3[C@@H]2c2ccc(OCCO)cc2)cc1 | -1.07 |
| C=C(C(=O)CC[C@H](OC(C)=O)c1ccc(OCCO)cc1)C(C)C | 0.163 |
| CN(C)C(=O)[C@@]1(CCC(=O)OC(C)(C)C)N=C(c2ccc(OCCCO)cc2)O[C@H]1c1ccccc1 | -0.299 |
| [N-]=[N+]=NCc1ccccc1C[C@]1(C(=O)O)N=C(c2ccc(OCCCO)cc2)O[C@H]1c1ccccc1CN=[N+]=[N-] | 0.924 |
| COc1cc(CO)ccc1OC(C)=O | -0.386 |
| CC(C)=CCCC(C)=CC(O)C1C=CC2C(=O)N(c3ccccc3)C(=O)C2N1Nc1ccccc1 (stereo not given) | -1.4 |
| CC(C)c1ccc(NN2C(C(O)c3ccc(N(C)C)cc3)C=CC3C(=O)N(c4ccccc4)C(=O)C32)cc1 (stereo not given) | 0.0387 |
| COCCOC(=O)N1C(=O)[C@@]2(c3cc(C#CCC(C(=O)OC)C(=O)OC)ccc31)[C@H](C(=O)N1CCCCCCC1)[C@H]1C(=O)O[C@H](c3ccccc3)[C@H](c3ccccc3)N1[C@@H]2c1ccc(OCCO)cc1 | 2.14 |
| O=C1OCCC=C[C@H]2OC34C=CCN(Cc5ccccc5)C(=O)[C@H]3N(CCCCCCO)C(=O)[C@@H]4C12 (stereo not given in full) | 1.83 |
| Cc1ccc(S[C@]2(C(=O)NCCN3CCOCC3)CC(=O)N(Cc3cc(C(F)(F)F)cc(C(F)(F)F)c3)[C@@H]2c2ccc(CO)cc2I)cc1 | 1.21 |
| CCCCCN1CC=CC23O[C@@H]4/C=C\CCC(C)OC(=O)C4[C@H]2C(=O)N(CCCCCO)[C@@H]3C1=O (stereo not given in full) | 0.58 |
| O=C1C2C=CC(C(O)c3cccs3)N(Nc3ccccc3F)C2C(=O)N1c1ccccc1 (stereo not given) | 1.21 |
| NCCCCCCNC(=O)[C@H]1C[C@H]2C(=O)NCC(=O)N2[C@H]1c1cccc(OCCO)c1 | 0.583 |
| COC(=O)C(CC#Cc1ccc2c(c1)[C@]1(C(=O)N2)[C@H](c2ccc(OCCO)cc2)N2[C@H](c3ccccc3)[C@H](c3ccccc3)OC(=O)[C@H]2[C@@H]1C(=O)NC[C@H](O)c1ccccc1)C(=O)OC | 0.722 |
| CCCN1C(=O)[C@@]2(CCC(=O)OC(C)(C)C)N=C(c3ccc(OCCCO)cc3)O[C@H]2c2ccccc21 | 0.803 |

Assay: budding yeast growth changes without added modifier – OD600, strain BY4716, 24 h, basal condition, primary screen (AID 1173)
Conditions: S. cerevisiae BY4716 growth, OD600, 24 h; higher = more signal, called active from +8 up or from −8 down

| Structure (SMILES) | z-score |
| --- | --- |
| C[C@]1(C(=O)NCc2ccccc2)c2ccccc2C(=O)N(Cc2ccc(OC(F)(F)F)cc2)[C@H]1c1ccc(CO)cc1 | -1.51 (inactive) |
| O=C1O[C@@H](c2ccccc2)[C@@H](c2ccccc2)N2[C@@H](c3ccc(O)cc3)[C@]3(C(=O)Nc4ccc(C#CC5=CCCCC5)cc43)[C@@H](C(=O)O)[C@H]12 | -4.6 (inactive) |
| O=C(O)[C@@]1(Cc2ccccc2)N=C(c2ccc(OCCCO)cc2)O[C@H]1c1ccccc1 | -1.12 (inactive) |
| NC(=O)NCC#Cc1ccc2c(c1)[C@]1(C(=O)N2)[C@H](C(=O)N2CCCCCCC2)[C@H]2C(=O)O[C@H](c3ccccc3)[C@H](c3ccccc3)N2[C@@H]1c1ccc(OCCO)cc1 | 1.84 (inactive) |
| CC(C)C[C@@H]1NC(=O)[C@H]2C[C@@H](C(=O)NCCCCCNC(=O)CS)[C@@H](c3cccc(OCCO)c3)N2C1=O | -0.45 (inactive) |
| COC(=O)[C@@]1(Cc2ccccc2)[C@H]2c3cc(C(=O)N4CCCC4)n(C)c3C[C@H]2CN1C(=O)c1ccccc1 | 0.211 (inactive) |
| Cc1ccc(S[C@]2(C(=O)NCC(C)C)CC(=O)N(Cc3ccccc3)[C@@H]2c2ccc(CO)cc2I)cc1 | -1.51 (inactive) |
| COCCOC(=O)N1C(=O)[C@@]2(c3cc(C#CCCO)ccc31)[C@H](c1ccccc1OCCO)N1[C@H](c3ccccc3)[C@H](c3ccccc3)OC(=O)[C@H]1[C@@H]2C(=O)N1CCN(c2ncccn2)CC1 | 1.42 (inactive) |
| CC(c1ccccc1)C(O)C1C=CC2C(=O)NC(=O)C2N1Nc1ccccn1 (stereo not given) | 1.34 (inactive) |
| [N-]=[N+]=NCc1ccccc1C[C@@]1(C(=O)N2CCOCC2)N=C(c2ccc(OCCCO)cc2)O[C@@H]1c1ccccc1CN=[N+]=[N-] | 0.418 (inactive) |
| O=C(NCc1ccccc1)[C@]1(CCS(=O)(=O)c2ccccc2)N=C(c2ccc(OCCCO)cc2)O[C@@H]1c1ccccc1 | 1.08 (inactive) |
| O=C1c2ccccc2[C@@]2(Cc3ccccc3N(Cc3ccccc3)C2=O)[C@H](c2ccc(CO)cc2)N1C1CCCCC1 | 1.61 (inactive) |
| COc1ccc(C(O)C2C=CC3C(=O)N(C)C(=O)C3N2Nc2ccccc2)cc1OCc1ccccc1 (stereo not given) | -12.9 (active) |
| CCCNC(=O)[C@@]1(c2ccc([N+](=O)[O-])cc2)CC(=O)N(CC23CC4CC(CC(C4)C2)C3)[C@@H]1c1ccc(CO)cc1 | 1.07 (inactive) |
| O=C1O[C@@H](c2ccccc2)[C@@H](c2ccccc2)N2[C@@H](c3ccc(O)cc3)[C@]3(C(=O)Nc4ccc(C#CC5(O)CCCCCC5)cc43)[C@@H](C(=O)N3CCCCCCC3)[C@H]12 | -0.479 (inactive) |
| CC(C)CNC(=O)[C@@H]1c2ccccc2C(=O)N(Cc2cc(C(F)(F)F)cc(C(F)(F)F)c2)[C@H]1c1ccc(CO)cc1 | 0.578 (inactive) |
| O=C1O[C@H](c2ccccc2)[C@H](c2ccccc2)N2[C@H]1[C@@H](C(=O)O)[C@]1(C(=O)Nc3ccc(C#CC4(O)CCCCCC4)cc31)[C@H]2c1ccc(OCCO)cc1 | -0.495 (inactive) |
| CCCC[C@@H]1C[C@H]1[C@@H](NC(=O)c1ccc(-c2ccccc2)cc1)c1ccc(-c2ccccc2)cc1 | -0.498 (inactive) |

| Structure (SMILES) | z-score |
| --- | --- |
| Cc1ccccc1C(O)C1C=CC2C(=O)N(C)C(=O)C2N1N1CCCCC1 (stereo not given) | 0.492 (inactive) |
| Cc1cc(C)c(C(O)C2C=CC3C(=O)N(C)C(=O)C3N2Nc2ccccc2)c(C)c1 (stereo not given) | -0.0657 (inactive) |
| COc1ccc(C#Cc2ccc3c(c2)[C@]2(C(=O)N3)[C@H](C(=O)NC[C@H](O)c3ccccc3)[C@H]3C(=O)O[C@H](c4ccccc4)[C@H](c4ccccc4)N3[C@@H]2c2ccc(OCCO)cc2)cc1 | 2.22 (inactive) |
| C=C(C(=O)CC[C@H](OC(C)=O)c1ccc(OCCO)cc1)C(C)C | -16.2 (active) |
| CN(C)C(=O)[C@@]1(CCC(=O)OC(C)(C)C)N=C(c2ccc(OCCCO)cc2)O[C@H]1c1ccccc1 | -0.757 (inactive) |
| [N-]=[N+]=NCc1ccccc1C[C@]1(C(=O)O)N=C(c2ccc(OCCCO)cc2)O[C@H]1c1ccccc1CN=[N+]=[N-] | -3.5 (inactive) |
| COc1cc(CO)ccc1OC(C)=O | -0.277 (inactive) |
| CC(C)=CCCC(C)=CC(O)C1C=CC2C(=O)N(c3ccccc3)C(=O)C2N1Nc1ccccc1 (stereo not given) | -1.66 (inactive) |
| CC(C)c1ccc(NN2C(C(O)c3ccc(N(C)C)cc3)C=CC3C(=O)N(c4ccccc4)C(=O)C32)cc1 (stereo not given) | 0.254 (inactive) |
| COCCOC(=O)N1C(=O)[C@@]2(c3cc(C#CCC(C(=O)OC)C(=O)OC)ccc31)[C@H](C(=O)N1CCCCCCC1)[C@H]1C(=O)O[C@H](c3ccccc3)[C@H](c3ccccc3)N1[C@@H]2c1ccc(OCCO)cc1 | 0.905 (inactive) |
| O=C1OCCC=C[C@H]2OC34C=CCN(Cc5ccccc5)C(=O)[C@H]3N(CCCCCCO)C(=O)[C@@H]4C12 (stereo not given in full) | 0.0187 (inactive) |
| Cc1ccc(S[C@]2(C(=O)NCCN3CCOCC3)CC(=O)N(Cc3cc(C(F)(F)F)cc(C(F)(F)F)c3)[C@@H]2c2ccc(CO)cc2I)cc1 | -5.83 (inactive) |
| CCCCCN1CC=CC23O[C@@H]4/C=C\CCC(C)OC(=O)C4[C@H]2C(=O)N(CCCCCO)[C@@H]3C1=O (stereo not given in full) | -1.12 (inactive) |
| O=C1C2C=CC(C(O)c3cccs3)N(Nc3ccccc3F)C2C(=O)N1c1ccccc1 (stereo not given) | -1.3 (inactive) |
| NCCCCCCNC(=O)[C@H]1C[C@H]2C(=O)NCC(=O)N2[C@H]1c1cccc(OCCO)c1 | -1.42 (inactive) |
| COC(=O)C(CC#Cc1ccc2c(c1)[C@]1(C(=O)N2)[C@H](c2ccc(OCCO)cc2)N2[C@H](c3ccccc3)[C@H](c3ccccc3)OC(=O)[C@H]2[C@@H]1C(=O)NC[C@H](O)c1ccccc1)C(=O)OC | 1.51 (inactive) |
| CCCN1C(=O)[C@@]2(CCC(=O)OC(C)(C)C)N=C(c3ccc(OCCCO)cc3)O[C@H]2c2ccccc21 | -1 (inactive) |
